Source: PubChem BioAssay (National Center for Advancing Translational Sciences (NCATS))
HT1080 IDH1KD tx: toxicity to HT-1080 IDH1 knockdown cells (counter line) | HT-1080 IDH1 knockdown viability, ATP luminescence, 48 h | AID 686971 | Potency, µM (doses to about 46.1 µM), inactives show top-dose activity, negative = toxicity, usual class: cytotoxic | actives 2% (n = 360,000);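 also: 0% = DMSO wells and -100% = cell-free medium wells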
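After a 2 h attachment period, IDH1KD HT-1080 cells took pin-transferred compound for 48 h at 37 °C; ATP-based luminescence after 10 min room-temperature reagent incubation reported viability.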
DT40 TDP1 CPT: DT40-hTDP1 cell growth loss with CPT; chicken DT40 Tdp1-/-;hTDP1 cells + 20 nM CPT, ATP luminescence, 48 h; Potency, µM (top dose mostly 46.2 µM), inactives show at the top dose activity change, negative = growth inhibition, usual class: inhibitors; actives 12% (n = 420,000); AID 686979; also: nearly all actives have a fitted effect of over 55% in size
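Chicken DT40 Tdp1-/- cells stably complemented with human TDP1 were seeded at 400 cells/well in medium containing 20 nM camptothecin, exposed to pin-transferred compounds, and grown at 37 °C for at least 48 hr. Viability was read as ATP luminescence.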
HT1080NT lethal: kills 2HG-producing HT-1080-NT fibrosarcoma cells; HT-1080-NT fibrosarcoma viability, CellTiter-Glo ATP luminescence, 48 h; Potency, µM (titrated, usually from 46.1 µM), inactives show top-dose activity, negative = less viability, usual class: cytotoxic; actives 1.6% (n = 360,000); AID 686970;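 also: NT is the 2HG producing partner of a matched IDH1 knockdown line; 0% = DMSO-treated cells and -100% = media-only wells without cells; nearly all actives have a fitted effect of over 55% in size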
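Compounds were tested in concentration-response format on HT-1080-NT cells for 48 hours at 37 degrees C. Cell viability came from CellTiter-Glo luminescence; curves were classified by r2, response magnitude and activity.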
KB-3-1 cytotox: kills parental KB-3-1 adenocarcinoma cells. KB-3-1 viability, CellTiter-Glo ATP luminescence, 72 h. Potency, µM (highest dose often 46.1 µM), actives largely listed as cytotoxic. actives 1.4% (n = 400,000). AID 1347075; also: nearly all actives have a fitted effect of over 60% in size
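Parental KB-3-1 viability, qHTS format: 72 h compound exposure, 37 °C; CellTiter-Glo; media-only wells and DMSO plates as controls; concentration-effect fits on corrected data.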
KB-V1 cytotox: KB-V1 MDR subline cytotoxicity | actives 3.4% (n = 400,000) | KB-V1 MDR cells viability, CellTiter-Glo, 72 h | Potency, µM (doses to about 46.1 µM), actives largely listed as cytotoxic; also: nearly all actives have a fitted effect of over 60% in size
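Cells of the MDR subline KB-V1 are plated, dosed with compound at multiple concentrations, and incubated 72 h at 37 degrees C; CellTiter-Glo is then added and luminescence read after 10 min.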
DT40 TDP1 no CPT: qHTS for Inhibitors of human tyrosyl-DNA phosphodiesterase 1 (TDP1): qHTS in cells in absence of CPT | AID 686978, 2013 | DT40 Tdp1-/- hTDP1 cells, no CPT, ATP luminescence, 48 h | Potency, µM (top dose mostly 46.2 µM), inactives show at the top dose activity change, negative = growth inhibition, usual class: inhibitors | actives 15% (n = 420,000); also: nearly all actives have a fitted effect of over 55% in size
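Stably hTDP1-transfected Tdp1-null chicken DT40 cells were treated with library compounds minus camptothecin and grown for at least 48 hr at 37 °C, after which cellular ATP was quantified by luminescence.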
* hit, by the source's call; i = inactive; ? = inconclusive; / = no result given; ! = not confirmed by another sample; [ ] = dose if it differs, or a comment. A selection: hits, their analogues and other compounds. The true share with any hit is near 19%. Calls follow the shape of the dose curve; as a rule, active = well fitted curve in the direction sought with a large enough effect; inconclusive = small, poorly fitted or top-dose-only effect, or another doubt; inactive = no such curve, though single readings can be large; an effect the other way counts as inactive or inconclusive. Unless noted, % is scaled to controls: 0 for no effect and ±100 for the full control effect; potency is read from the fitted curve at half-maximal effect.

SMILES	HT1080 IDH1KD tx	DT40 TDP1 CPT	HT1080NT lethal	KB-3-1 cytotox	KB-V1 cytotox	DT40 TDP1 no CPT
Cc1ccc(-c2ccccc2NC(=O)CS(=O)CC(=O)Nc2ccc(C)c(Cl)c2)o1 (stereo not given)	23.1µM*	?	-3.0%	i	i	?
CCOc1ccccc1N1C(=O)c2ccccc2N/C1=C\N1CCN(C(=O)c2ccco2)CC1	-8.1%	-23.4%	?	/	/	?
CCOC(=O)c1ccc(NC(=O)c2c(NCc3cc(OC)c(OC)cc3OC)sc3c2CCCC3)cc1	/	23.1µM*	/	i	i	?
N/C(=N\OC(=O)c1ccccc1F)c1cccc([N+](=O)[O-])c1	9.6%	-0.7%	12.3%	i	i	10.5%
CC(OC(=O)c1ccc(Cl)nc1)C(=O)Nc1ccc(S(=O)(=O)N2CCCC2)cc1 (stereo not given)	2.7%	3.7%	-2.1%	i	?	-11.9%
O=C1c2cccc3cccc(c23)C(=O)N1OS(=O)(=O)c1ccc(Cl)cc1	12.1%	?	-14.9%	i	i	18.4µM*
CN1/C(=C\C(=O)Nc2ccc(Cl)cc2)C(C)(C)c2ccccc21	-18.3%	?	-20.6%	i	i	?
Cc1ccccc1-c1noc(-c2ccc(NCC3CCCO3)c([N+](=O)[O-])c2)n1 (stereo not given)	/	3.26µM*	/	i	i	2.06µM*
CCOc1cccc2sc(N3CCN(C(=O)c4ccc5c(c4)CCCC5)CC3)nc12	/	18.4µM*	/	/	/	13µM*
CCc1nc2c(OCc3ccc(OC)cc3)cccn2c1N(C)C(=O)c1ccncc1	7.4%	-4.8%	3.5%	i	?	-22.1%
Cc1nn(-c2ccc(F)cc2)c(C)c1CN1CCN(CCC(C)C)C(CCO)C1 (stereo not given)	18.7%	-7.2%	8.7%	i	i	-10.2%
COc1ccc(S(=O)(=O)N2CCN(C(=O)CCCN3C(=O)NC4(CCCC4)C3=O)CC2)cc1	2.1%	1.1%	5.5%	i	i	0.3%
CC(/C=C/c1ccccc1)=N\NC(=O)c1ccc2c(c1)OCCO2	-26.4%	?	-13.6%	?	i	?
COc1cccc(C(=O)N2N=C(c3ccccn3)CC2(O)C(F)(F)F)c1 (stereo not given)	?	20.6µM*	?	i	i	4.61µM*
O=C(C[C@H]1C(=O)N(CCc2ccccc2)C[C@@H]1Cc1ccccc1)Nc1ccccc1	-12.1%	16.4µM*	1.1%	?	20.6µM*!	15.8µM*
COc1ccc(N2CCN(C(=O)c3ccccc3Br)CC2)c([N+](=O)[O-])c1	-0.9%	?	-6.2%	i	i	14.6µM*
O=C(Nc1ccccc1C(=O)Nc1nnc(C(F)(F)F)s1)c1ccccc1	4.61µM*	2.91µM*	3.26µM*	?	?	4.11µM*
CCC(C)[C@H](NC(=O)N1CCCCCC1)C(=O)OC (stereo not given in full)	5.6%	-4.6%	-1.0%	i	i	0.0%
CCn1c(-c2ccc(Cl)cc2)n[nH]c1=S	?	-1.0%	?	?	10.3µM*	-15.8%
Cn1ccc2c(OCC(=O)Nc3cc(C(F)(F)F)ccc3Cl)cccc2c1=O	/	25.9µM*	/	i	i	14.6µM*
Cn1nnnc1Sc1ncnc2scc(-c3ccccc3)c12	-22.9%	14.6µM*	-4.4%	?	?	16.4µM*
CCCSc1nnc(NC(=O)Nc2ccccc2OC)s1	4.0%	?	-0.3%	i	i	?
CC(C)N(Cc1nccn1C)C(=O)c1cc(COc2ccc(F)cc2Cl)on1	-3.5%	14.6µM*	-1.6%	/	/	?
COC(=O)c1cc(CNC(=O)c2ccncc2)cc(NC(=O)c2ccccc2Cl)c1	/	-4.0%[9.04 µM]	/	/	/	-10.4%
CN1CCN(C(c2ccc(Cl)cc2)c2cc(Cl)c3cccnc3c2O)CC1 (stereo not given)	23.1µM*	?	?	?	?	16.4µM*
SMILES	HT1080 IDH1KD tx	DT40 TDP1 CPT	HT1080NT lethal	KB-3-1 cytotox	KB-V1 cytotox	DT40 TDP1 no CPT
CCCCN1/C(=C/c2cccc[n+]2C)Sc2cc(NC(C)=O)ccc21	-0.9%	-5.0%	14.7%	i	i	-13.5%
CC(=C1SC(=S)NC1=O)c1ccccc1	12.8%	-10.3%	6.0%	i	?	-2.0%
COc1ccccc1CNC(=O)CC(C)C	23.5%	23.1µM*	15.6%	i	i	?
Cc1ccc(S(=O)(=O)N2CCOCC2)cc1NC(=O)COC(=O)c1ccc(Cl)nc1	13.5%	2.8%	7.3%	i	i	-1.0%
CCC(C)NC(=O)CCC(=O)N1Cc2ccccc2Oc2ncccc21 (stereo not given)	/	-11.1%	/	i	?	-15.0%
CCN(C(=O)COC(=O)C(c1ccccc1)c1ccccc1)c1c(N)n(Cc2ccccc2)c(=O)[nH]c1=O	-1.5%	?	-7.3%	i	i	?
Cc1ccc(NC(=O)COC(=O)c2cc(=O)c3cc(F)ccc3o2)cc1	3.2%	11.1%	1.9%	i	i	3.8%
CN1/C(=C/C(=S)NC(=O)C2(C)CC2(Cl)Cl)C(C)(C)c2ccccc21 (stereo not given)	-7.1%	?	-9.7%	i	i	23.1µM*
COc1ccc(S(=O)(=O)CCC(=O)N2CCN(c3ccc([N+](=O)[O-])cc3)CC2)cc1	-1.0%	10.3µM*	-4.8%	i	?	3.66µM*
COc1cc(NC(=O)CCC2CCCC2)cc(-n2cnnn2)c1	14.5%	?	-5.2%	i	20.6µM*	?
